# Data: the supplement of paper PMC10338343
# ± gives the standard deviation.
# Tested on: EfPiwi piRISC loaded with piRNA #1 (26 nt)
# Assay: pre-steady-state target cleavage rate (min^-1); auxiliary factor: 500 nM Ephydatia muelleri Gtsf1; guide: piRNA #1 5'p-UGAGGUAGUAGGUUGUAUAGUAUCCA; MIWI and MILI are mouse PIWI proteins and EfPiwi is from a freshwater sponge; tags in brackets are library labels; higher = faster piRNA-guided slicing of the target
# Description: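 Cleave-'n-Seq: a library of target RNAs (target site in constant flanks) at […] was incubated with 1 nM active freshwater sponge Ephydatia fluviatilis Piwi piRISC (synthetic 5'-monophosphorylated piRNA guide) with or without 500 nM EmGtsf1 at 33 °C for 1 min to 16 h. Uncleaved targets were sequenced and the pooled three trials fitted to a burst-and-steady-state model to give the pre-steady-state cleavage rate (min^-1). Sequence is the target site only. Fits with R² ≤ 0 are excluded.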
row,Sequence,pre-steady-state target cleavage rate
1,GGAGACCUAACUAUCACAACCUACUACCUCA,0.00495 ± 0.0033
2,GGAGUGGAUACUAUACAACCAUCUACCUCA,0.00525 ± 0.0023
3,GGAGUGGAUACUAUACAACCUACUAGCACA,0.00246 ± 0.0018
4,GGAGACGAUACUAUACAACCUACUAACCUCA,0.0059 ± 0.0019
5,GGAGACCAUUGAAUACAACCUACUACCUCA,0.00581 ± 0.0033
6,GGAGACGAUACUAUACAACCUACAACGUCA,0.00349 ± 0.0012
7,GGAGACGAUACUAUAGAACCAACUACCUCA,0.00377 ± 0.002
8,GGAGAGGAUACUUUUCAACCUACUACCUCA,0.00409 ± 0.004
9,GGAGUGGAUACUAUACAACCUUCAACCUCA,0.00298 ± 0.0018
10,GGAGACCAUACUAUACAACCUACUACCUUCA,0.0679 ± 0.02
11,GGAGACCUAUCUAUACAACCUAUUACCUCA,0.00466 ± 0.0039
12,GGAGUCGAUACUAUACAACCUACUACCACA,0.0037 ± 0.0015
13,GGAGUGGAUACUAUACAAUCCUACUACCUCA,0.0124 ± 0.0065
14,GGAGUGGAUACUAUACAACCUACCACCUCA,0.00271 ± 0.0014
15,GGAGUGCAUACUAUACAACCAACUACCUCA,0.00484 ± 0.0026
16,GGAGACCUAACCUAUACAACCUACUACCUCA,0.0868 ± 0.028
17,GGAGUGGAUUGUAUACAACCUACUACCUCA,0.00594 ± 0.0037
18,GGAGACCUUACUAUACAACCUACUAGGAGA [g6:g22:cont:t1A],0.00279 ± 0.0024
19,GGAGACCUUACUGAUACAACCUACUACCUCA,0.0403 ± 0.016
20,GGAGUGGAUAUUAUACAACCUACUACCUCA,0.00879 ± 0.0043

row,Sequence,pre-steady-state target cleavage rate
1,GGAGACCAUACUAUACAACCUACUACGCUCA,0.00458 ± 0.0028
2,GGAGAUGAUACUAUACAACCUACUACCUCA,0.193 ± 0.068
3,GGAGUGGAUACUAUACAACCUACAUCCUCA,0.00282 ± 0.0012
4,GGAGACGAUACUUUACAUCCUACUACCUCA,0.00465 ± 0.0027
5,GGAGACCUAUGAUAUCAACCUACUUCCACA,< 0.0001
6,GGAGACCAUUCUAUACAACCUACUACGUCA,0.0027 ± 0.0025
7,GGAGACGAUACUAUACAACCUACGUACCUCA,0.00418 ± 0.0019
8,GGAGAGGAUACUAUACAACACUACUACCUCA,0.00804 ± 0.0043
9,GGAGACGAUACUAUACAACCUAGAUCCUCA,0.00272 ± 0.0017
10,GGAGACCUAUGUAAUACAACCUACUACCUCA,0.00412 ± 0.0028
11,GGAGUGGAUACUAUACUACCUACUAGCUCA,0.0027 ± 0.0021
12,GGAGUGGAUACUAUACAAGCCUACUACCUCA,0.0104 ± 0.0053
13,GGAGAGGUUUCUAUACAACCUACUACCUCA,0.00427 ± 0.004
14,GGAGACCUAUCUAGUACAACCUACUACCUCA,0.00434 ± 0.0035
15,GGAGACCAUACUAUACCAACCUACUACCUCA,0.00761 ± 0.0031
16,GGAGAGGAAACUAUACAACCUACUUCCUCA,0.00302 ± 0.0017
17,GGAGACCUAACAUACAACCUACUACCUCA,0.0097 ± 0.005
18,GGAGACGAUACUAUACAACAUACUACCUCA,0.00522 ± 0.0024
19,GGAGACCUUACUAUACAACCGACUACCUCA,0.00553 ± 0.0036
20,GGAGUGGAUACUAUACAACCUACUACCACA,0.00561 ± 0.0019
